Inconclusive results are not listed. Active and inactive are the calls of the source.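 How the source made its calls, unless noted: active means percent response above 42, roughly 3 SD of non-fluorescent test compounds; inactive means the rest.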
Tests used:
[1] = rapamycin-like changes in RPL19A-GFP expression – cell-based, S. cerevisiae, multiplex flow cytometry, primary screen (AID 1862; in the data active means percent of DMSO control GFP below about 86%;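 further: lower values mimic rapamycin by blocking the RPL19A rise seen in DMSO cells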); settings: S. cerevisiae RPL19A-GFP strain, flow cytometry fluorescence, 3 h; at 10 µM; stronger effect = lower value
[2] = TOR pathway GLN3 branch reporter MEP2-GFP changes – S. cerevisiae, multiplex flow cytometry, primary screen (AID 1867;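 active means GFP response, as percent of the DMSO control, above the screen-wide mean plus 3 SD, about 139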;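 further: median GFP channel fluorescence of barcode-gated MEP2-GFP cells measured by flow cytometry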); settings: S. cerevisiae MEP2-GFP strain, 3 h, at 10 µM, stronger effect = higher value, 100% means same as DMSO wells
[3] = TOR pathway RTG branch CIT2 reporter changes – S. cerevisiae, GFP fusion, multiplex flow cytometry, primary screen (AID 1870;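 active means percent response above a set limit, the screen-wide mean plus 3 SD, cut at about 130% in these data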;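 further: barcoded CIT2-GFP strain pooled with four other GFP strains with rapamycin as positive control; median GFP fluorescence per well over plate mean of DMSO wells so 100% = DMSO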); settings: S. cerevisiae CIT2-GFP expression, 3 h, at 10 µM, stronger effect = higher value
[4] = TOR pathway LAP4-GFP level changes – S. cerevisiae, multiplex flow cytometry, primary screen (AID 1873;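 active means GFP signal, as percent of the solvent control, above the screen mean plus 3 SD, about 149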); settings: S. cerevisiae LAP4-GFP expression, 3 h, at 10 µM, stronger effect = higher value
[5] = yeast AGP1-GFP level changes, GLN3 branch – cell-based, multiplex flow cytometry, S. cerevisiae, primary screen (AID 1887;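 active means GFP signal above the screen-wide mean plus 3 SD, that is over about 124.5% of the solvent control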;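 further: AGP1-GFP fusion strain of S. cerevisiae within a five-strain barcoded multiplex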); settings: 3 h, at 10 µM, stronger effect = higher value
[6] = reduced mouse 2C T cell binding to pMHC/ICAM-1 vesicles – MLPCN validation set, flow cytometry, LFA-1/ICAM-1 modulator project, pilot screen (AID 2523;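 active means response below a set limit, under 55% cells CD8-positive and vesicle-bound, and CD8 cells' 90th-percentile brightness under 279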;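 on vesicle binding response: mean PE anti-B7-1 fluorescence of CD8+ cells relative to row control; 100% = QL9-loaded vesicles with DMSO vehicle in the same plate row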); settings: 2C mouse CD8+ T cells, at 7 µM, stronger effect = lower value; double positive events: measured here: CD8+/vesicle+ event percentage
[7] = target: Integrin beta-1 (Homo sapiens) + Integrin alpha-4 (Homo sapiens) (UniProt P13612+P05556); assay: alpha4beta1 integrin LIBS antibody binding reduction – U937 cells, HUTS-21 mAb, flow cytometry, validation set, VLA-4 allosteric modulator project, pilot screen (AID 2674;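 active means inhibition above 50%, about 3 SD of the validation set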;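 further: antibody binding induced by the VLA-4 ligand LDV present at three times its Kd; 0% = LDV ligand with antibody and no compound and 100% = antibody without LDV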); settings: HUTS-21 LIBS mAb binding, at 6.7 µM, stronger effect = higher value, binding induced by LDV ligand
Integrin beta-1 (Homo sapiens) + Integrin alpha-4 (Homo sapiens), sequence (P05556 whole entry, looked up): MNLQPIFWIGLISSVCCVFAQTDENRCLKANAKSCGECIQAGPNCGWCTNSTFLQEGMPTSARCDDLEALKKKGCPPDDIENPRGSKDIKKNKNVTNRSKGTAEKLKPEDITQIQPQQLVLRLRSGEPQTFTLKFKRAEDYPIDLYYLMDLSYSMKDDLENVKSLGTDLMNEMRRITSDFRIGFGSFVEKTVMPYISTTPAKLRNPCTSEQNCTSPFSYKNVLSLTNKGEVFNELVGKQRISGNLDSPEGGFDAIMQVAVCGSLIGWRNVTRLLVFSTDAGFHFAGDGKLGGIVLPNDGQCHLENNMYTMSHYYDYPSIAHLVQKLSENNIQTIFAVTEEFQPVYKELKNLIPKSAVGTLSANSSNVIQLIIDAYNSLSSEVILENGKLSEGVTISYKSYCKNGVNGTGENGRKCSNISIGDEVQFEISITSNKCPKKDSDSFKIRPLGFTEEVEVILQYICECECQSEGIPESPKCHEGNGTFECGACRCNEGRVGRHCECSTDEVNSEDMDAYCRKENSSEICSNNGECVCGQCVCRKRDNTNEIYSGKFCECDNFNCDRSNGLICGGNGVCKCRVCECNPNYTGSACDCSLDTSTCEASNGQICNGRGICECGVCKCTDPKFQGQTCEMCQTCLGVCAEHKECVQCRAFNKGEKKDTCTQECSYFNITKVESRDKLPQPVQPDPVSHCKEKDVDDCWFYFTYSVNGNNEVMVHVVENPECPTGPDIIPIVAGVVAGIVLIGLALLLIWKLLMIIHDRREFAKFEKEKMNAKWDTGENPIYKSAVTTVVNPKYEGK
Integrin beta-1 (Homo sapiens) + Integrin alpha-4 (Homo sapiens), sequence (P13612 whole entry, looked up): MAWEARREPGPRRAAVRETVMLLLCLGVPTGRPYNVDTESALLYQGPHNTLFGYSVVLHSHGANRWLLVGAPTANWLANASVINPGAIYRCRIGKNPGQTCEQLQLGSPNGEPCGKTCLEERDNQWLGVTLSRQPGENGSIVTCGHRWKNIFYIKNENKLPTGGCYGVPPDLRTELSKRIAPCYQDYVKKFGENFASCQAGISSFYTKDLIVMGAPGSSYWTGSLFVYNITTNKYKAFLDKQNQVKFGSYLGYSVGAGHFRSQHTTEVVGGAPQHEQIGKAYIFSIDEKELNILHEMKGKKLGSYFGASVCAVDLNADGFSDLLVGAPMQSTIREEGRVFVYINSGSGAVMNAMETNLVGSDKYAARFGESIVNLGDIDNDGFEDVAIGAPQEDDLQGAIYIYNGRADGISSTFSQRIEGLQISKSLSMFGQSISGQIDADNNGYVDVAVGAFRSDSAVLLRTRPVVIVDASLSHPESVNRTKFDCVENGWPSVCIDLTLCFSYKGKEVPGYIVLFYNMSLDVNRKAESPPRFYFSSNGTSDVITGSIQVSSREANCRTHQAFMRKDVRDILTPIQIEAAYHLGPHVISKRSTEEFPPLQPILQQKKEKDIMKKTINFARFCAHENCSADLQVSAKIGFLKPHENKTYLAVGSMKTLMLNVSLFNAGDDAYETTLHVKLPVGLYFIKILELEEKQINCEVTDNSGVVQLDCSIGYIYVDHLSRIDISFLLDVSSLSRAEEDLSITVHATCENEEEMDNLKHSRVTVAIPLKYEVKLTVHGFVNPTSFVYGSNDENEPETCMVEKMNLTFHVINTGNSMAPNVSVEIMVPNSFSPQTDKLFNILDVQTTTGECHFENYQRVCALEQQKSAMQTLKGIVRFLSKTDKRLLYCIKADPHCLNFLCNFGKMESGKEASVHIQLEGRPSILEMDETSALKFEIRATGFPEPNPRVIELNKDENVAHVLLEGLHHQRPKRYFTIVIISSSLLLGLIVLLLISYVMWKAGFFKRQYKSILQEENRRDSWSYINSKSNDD

[8] = calorie-restriction mimetic ROS inhibitors, yeast – validation compound set, pilot screen (AID 2706;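 active means superoxide response below 65% of plate, a cut near 3 SD across the whole screen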;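 further: yeast exposed to compound for one week at 30 degrees C before staining; 100% = mean of all compound wells on the same plate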); settings: S. cerevisiae aging, superoxide DHE fluorescence; at 10 µM; stronger effect = lower value
[9] = target: Beta-adrenergic receptor kinase 1 (Homo sapiens) (UniProt P25098); assay: GRK2 binders displacing RNA aptamer, biochemical, validation, human GRK2, bead flow cytometry (AID 488806;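 active means aptamer binding inhibition above 30%, about 3 SD of noise from non-fluorescent compounds; inactive means inhibition at or below 30%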); settings: bead-bound GRK2, FAM-aptamer displacement, at 10 µM, stronger effect = higher value
Beta-adrenergic receptor kinase 1 (Homo sapiens), sequence (P25098 whole entry, looked up): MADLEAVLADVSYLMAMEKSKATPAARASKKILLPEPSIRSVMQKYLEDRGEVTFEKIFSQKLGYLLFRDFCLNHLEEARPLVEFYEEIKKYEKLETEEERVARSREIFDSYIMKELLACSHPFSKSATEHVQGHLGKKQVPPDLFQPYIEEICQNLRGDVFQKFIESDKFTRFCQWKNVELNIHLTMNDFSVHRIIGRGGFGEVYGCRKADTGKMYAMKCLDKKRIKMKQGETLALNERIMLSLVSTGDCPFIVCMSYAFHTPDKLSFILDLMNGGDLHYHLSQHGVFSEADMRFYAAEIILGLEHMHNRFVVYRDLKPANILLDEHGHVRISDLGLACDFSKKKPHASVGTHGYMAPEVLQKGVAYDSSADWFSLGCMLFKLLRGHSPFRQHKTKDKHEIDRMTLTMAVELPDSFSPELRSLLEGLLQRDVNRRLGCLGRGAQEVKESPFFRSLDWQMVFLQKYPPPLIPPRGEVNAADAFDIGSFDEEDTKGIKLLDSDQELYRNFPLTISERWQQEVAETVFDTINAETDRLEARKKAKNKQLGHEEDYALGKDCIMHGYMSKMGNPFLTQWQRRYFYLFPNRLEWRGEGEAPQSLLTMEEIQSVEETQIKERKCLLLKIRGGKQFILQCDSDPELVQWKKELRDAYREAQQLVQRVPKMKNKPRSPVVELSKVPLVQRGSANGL

[10] = target: Beta-2 adrenergic receptor (Homo sapiens) (UniProt P07550); assay: agonist-induced loss of surface beta2AR – cell-based, FAP fluorogen, flow cytometry, validation set, pilot screen (AID 504459); settings: Am2.2-beta2AR cells, at 10 µM, stronger effect = higher value;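 further: agonist-driven loss of surface beta2AR via internalization measured by FAP dye flow cytometry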
Beta-2 adrenergic receptor (Homo sapiens), sequence (P07550 whole entry, looked up): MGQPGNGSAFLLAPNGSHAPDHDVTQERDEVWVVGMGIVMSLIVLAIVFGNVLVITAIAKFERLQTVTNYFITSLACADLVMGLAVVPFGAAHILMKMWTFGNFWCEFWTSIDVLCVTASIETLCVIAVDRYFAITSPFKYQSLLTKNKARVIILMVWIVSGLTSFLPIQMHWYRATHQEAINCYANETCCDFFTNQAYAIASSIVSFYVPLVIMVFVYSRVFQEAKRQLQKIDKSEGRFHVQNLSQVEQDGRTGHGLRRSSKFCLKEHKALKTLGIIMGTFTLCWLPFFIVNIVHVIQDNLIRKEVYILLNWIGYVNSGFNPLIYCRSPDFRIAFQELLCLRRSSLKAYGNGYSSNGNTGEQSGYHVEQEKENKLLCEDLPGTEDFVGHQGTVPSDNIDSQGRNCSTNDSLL

[11] = target: AP-2 complex subunit beta (Homo sapiens) (UniProt P63010); assay: beta-arrestin/AP2 interaction blockers – biochemical, validation set, GST-AP2 beads, flow cytometry, pilot screen (AID 504541;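 active means inhibition above 54%, about 3 SD of non-fluorescent compounds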;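 further: AP2 carries R879A mutation and is captured from E. coli lysate; bead-bound FITC arrestin peptide fluorescence measuring arrestin peptide binding to AP2; 0% = DMSO wells and 100% = excess unlabeled arrestin peptide control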); settings: FITC arrestin peptide, at 10 µM, stronger effect = higher value, AP2 beta2 appendage fragment, R879A mutant
AP-2 complex subunit beta (Homo sapiens), sequence (P63010 whole entry, looked up, the tested form may be a part, one chain of several): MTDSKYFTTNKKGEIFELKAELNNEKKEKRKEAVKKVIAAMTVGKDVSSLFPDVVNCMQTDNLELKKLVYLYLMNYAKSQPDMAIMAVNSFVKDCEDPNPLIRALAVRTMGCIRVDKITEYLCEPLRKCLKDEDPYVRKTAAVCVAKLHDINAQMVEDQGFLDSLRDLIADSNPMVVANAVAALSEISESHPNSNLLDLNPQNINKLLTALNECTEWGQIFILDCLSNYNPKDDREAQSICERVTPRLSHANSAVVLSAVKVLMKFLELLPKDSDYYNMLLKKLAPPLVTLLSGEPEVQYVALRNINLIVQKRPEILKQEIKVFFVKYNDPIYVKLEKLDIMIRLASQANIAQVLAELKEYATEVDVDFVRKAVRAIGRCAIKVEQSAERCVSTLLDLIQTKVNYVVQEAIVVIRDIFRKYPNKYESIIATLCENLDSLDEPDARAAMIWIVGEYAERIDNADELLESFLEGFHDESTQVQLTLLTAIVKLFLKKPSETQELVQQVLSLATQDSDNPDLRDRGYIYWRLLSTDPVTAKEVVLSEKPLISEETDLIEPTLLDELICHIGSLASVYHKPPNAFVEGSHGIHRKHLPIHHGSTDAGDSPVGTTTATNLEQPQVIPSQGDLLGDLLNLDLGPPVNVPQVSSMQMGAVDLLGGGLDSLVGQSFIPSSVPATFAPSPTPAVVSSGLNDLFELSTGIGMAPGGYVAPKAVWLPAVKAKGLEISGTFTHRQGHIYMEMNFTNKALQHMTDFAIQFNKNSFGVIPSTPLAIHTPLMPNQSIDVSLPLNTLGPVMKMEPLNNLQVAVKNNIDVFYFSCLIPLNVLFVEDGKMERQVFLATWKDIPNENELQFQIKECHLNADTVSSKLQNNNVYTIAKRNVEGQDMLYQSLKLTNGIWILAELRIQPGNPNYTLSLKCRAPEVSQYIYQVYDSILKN

[12] = cytosolic pH regulators acting via V-ATPase – S. cerevisiae, pHLuorin, HTS validation (AID 504600; in the data active means response above about 15%;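 further: plate controls were DMSO for no effect and reference compound for full effect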); settings: V-ATPase proton transport, at 10 µM, stronger effect = higher value
[13] = tested on: anti-desmoglein-3 scFv antibody binding to human DSG3; assay: blockers of pathogenic pemphigus antibody–desmoglein-3 binding – biochemical, validation compound set, bead-based, flow cytometry, pilot screen (AID 588368;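 active means binding below the plate cutoff, the plate median minus 3 SD, with a reading above zero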;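 further: signal is the median channel fluorescence of bead-bound GFP antibody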); settings: Protein G beads, DSG3-Fc, scFv-GFP binding, at 10 µM, stronger effect = lower value
[14] = Nile Red efflux blockade in pump-expressing yeast – validation compound set, multiplex, phenotypic, pilot screen (AID 588506;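 active means efflux inhibition above 0.42, the validation set average plus 4 SD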;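 further: Nile Red retained in cells so higher fluorescence means more efflux inhibition; 0 = negative control wells and 1 = enniatin B 25 µM full block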); settings: S. cerevisiae pump-expressing triplex, Nile Red efflux flow cytometry; at 10 µM; stronger effect = higher value; the pumps come from Candida albicans
[15] = target: ATP-binding cassette sub-family B member 6 (Homo sapiens) (UniProt Q9NP58); assay: blockers of ABCB6-driven porphyrin uptake – K562-ABCB6 cells, flow cytometry, validation set, pilot screen (AID 588550;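 active means inhibition above the screen-wide mean plus 3 SD, about 51%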;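 further: 0% = DMSO wells and 100% = benzethonium chloride 70 µM positive control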); settings: K562-ABCB6 porphyrin accumulation, 1 h, at 10 µM, stronger effect = higher value
ATP-binding cassette sub-family B member 6 (Homo sapiens), sequence (Q9NP58 whole entry, looked up): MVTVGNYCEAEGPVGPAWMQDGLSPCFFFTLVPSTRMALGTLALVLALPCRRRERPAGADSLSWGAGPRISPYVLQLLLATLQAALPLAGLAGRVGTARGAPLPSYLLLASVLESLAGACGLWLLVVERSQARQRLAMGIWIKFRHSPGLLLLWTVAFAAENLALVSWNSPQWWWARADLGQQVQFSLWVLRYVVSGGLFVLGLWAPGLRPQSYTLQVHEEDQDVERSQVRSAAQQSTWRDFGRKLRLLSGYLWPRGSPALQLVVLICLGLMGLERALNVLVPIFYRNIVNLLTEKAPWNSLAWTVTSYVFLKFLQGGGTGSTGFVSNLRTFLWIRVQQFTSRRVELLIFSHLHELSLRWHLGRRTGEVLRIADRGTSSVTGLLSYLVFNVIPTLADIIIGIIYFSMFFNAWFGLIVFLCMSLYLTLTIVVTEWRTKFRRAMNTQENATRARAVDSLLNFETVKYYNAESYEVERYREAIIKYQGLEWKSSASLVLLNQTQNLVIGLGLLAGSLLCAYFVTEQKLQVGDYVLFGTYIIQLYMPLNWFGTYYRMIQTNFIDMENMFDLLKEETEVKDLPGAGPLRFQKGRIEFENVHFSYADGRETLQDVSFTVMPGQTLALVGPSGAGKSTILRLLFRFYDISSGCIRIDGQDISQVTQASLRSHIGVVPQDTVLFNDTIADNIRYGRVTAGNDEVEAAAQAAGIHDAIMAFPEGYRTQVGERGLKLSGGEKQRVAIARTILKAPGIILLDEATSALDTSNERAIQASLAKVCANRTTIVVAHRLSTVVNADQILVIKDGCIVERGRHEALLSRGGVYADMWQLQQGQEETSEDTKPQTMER

[16] = AML differentiation inducers, ER-HoxA9 marrow cells – cell-based, GFP/MAC1 double positive, flow cytometry, validation set, primary screen (AID 588685;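 active means differentiation response of at least 50%, scaled between solvent and reference control, from cells with both markers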;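 further: compound exposure lasts four days before antibody staining and flow analysis; 0% = DMSO wells and 100% = 5 µM fulvestrant positive control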); settings: stronger effect = higher value, normalized: vehicle 0, fulvestrant 100

Cc1coc2cc3oc(=O)c(CCC(=O)O)c(C)c3cc12
inactive: percent of DMSO control GFP [1] 95.4% | GFP response vs DMSO [2] 101% | percent response of DMSO control [3] 92% | GFP response vs DMSO [4] 147% | GFP response, % of DMSO [5] 86.8% | vesicle binding response [6] 223% | inhibition [7] -11.3% | superoxide response (% of plate) [8] 109% | aptamer binding inhibition [9] 1% | response [10] -0.85% | inhibition [11] 20.5% | response [12] -3.3% | binding (% of control) [13] 106% | efflux inhibition (fraction of control) [14] -0.17 | inhibition [15] 6% | differentiation response [16] -2.4%
58.9%: double positive events [6]

O=S(=O)(CCc1nc2ccccc2[nH]1)c1ccc(Cl)cc1
inactive: percent of DMSO control GFP [1] 98.6% | GFP response vs DMSO [2] 106% | percent response of DMSO control [3] 98.6% | GFP response vs DMSO [4] 124% | GFP response, % of DMSO [5] 99.7% | vesicle binding response [6] 159% | inhibition [7] -7.25% | superoxide response (% of plate) [8] 104% | aptamer binding inhibition [9] -2% | response [10] 13.4% | inhibition [11] -4.72% | response [12] -0.13% | binding (% of control) [13] 103% | efflux inhibition (fraction of control) [14] -0.21 | inhibition [15] -7% | differentiation response [16] -16.8%
60.3%: double positive events [6]

COc1cc(C2Nc3ccccc3C(=O)N2c2ccccc2)ccc1O (stereo not given)
62.9%: double positive events [6]
active: response [12] 61.2%
inactive: percent of DMSO control GFP [1] 109% | GFP response vs DMSO [2] 108% | percent response of DMSO control [3] 116% | GFP response vs DMSO [4] 93.3% | GFP response, % of DMSO [5] 103% | vesicle binding response [6] 256% | inhibition [7] 3.7% | superoxide response (% of plate) [8] 90% | aptamer binding inhibition [9] 0% | response [10] -10.2% | inhibition [11] -6.11% | binding (% of control) [13] 99.7% | efflux inhibition (fraction of control) [14] 0.18 | inhibition [15] 3% | differentiation response [16] 9.04%

O=C(/C=C/c1ccc(F)cc1)N1CC[C@@]2(O)CCCC[C@H]2C1
61.1%: double positive events [6]
inactive: percent of DMSO control GFP [1] 96.7% | GFP response vs DMSO [2] 112% | percent response of DMSO control [3] 89.1% | GFP response vs DMSO [4] 125% | GFP response, % of DMSO [5] 96.5% | vesicle binding response [6] 198% | inhibition [7] -4.52% | superoxide response (% of plate) [8] 98.4% | aptamer binding inhibition [9] 3% | response [10] 15.3% | inhibition [11] -5.97% | response [12] 10.1% | binding (% of control) [13] 98% | efflux inhibition (fraction of control) [14] -0.13 | inhibition [15] 7% | differentiation response [16] -13.6%

COc1c(O)ccc2c1CN1CCc3cc4c(cc3C1C2)OCO4 (stereo not given)
inactive: percent of DMSO control GFP [1] 107% | GFP response vs DMSO [2] 112% | percent response of DMSO control [3] 93.9% | GFP response vs DMSO [4] 130% | GFP response, % of DMSO [5] 103% | vesicle binding response [6] 157% | superoxide response (% of plate) [8] 92.6% | aptamer binding inhibition [9] 1% | response [10] 24.6% | inhibition [11] 30.3% | response [12] -1.39% | binding (% of control) [13] 99.7% | inhibition [15] -25% | differentiation response [16] 23.2%
active: efflux inhibition (fraction of control) [14] 0.66
61.6%: double positive events [6]

COC1CCN(Cc2cn(Cc3ccccc3)nc2-c2cc3ccccc3o2)CC1
61.8%: double positive events [6]
inactive: percent of DMSO control GFP [1] 105% | GFP response vs DMSO [2] 93% | percent response of DMSO control [3] 102% | GFP response vs DMSO [4] 89.4% | GFP response, % of DMSO [5] 98.9% | vesicle binding response [6] 243% | inhibition [7] 22.4% | superoxide response (% of plate) [8] 104% | aptamer binding inhibition [9] 0% | response [10] 8.96% | inhibition [11] 9.94% | response [12] -0.82% | binding (% of control) [13] 105% | efflux inhibition (fraction of control) [14] -0.14 | inhibition [15] 12% | differentiation response [16] -9.53%

Cc1cccc(Nc2ncccc2C(=O)O)c1C
inactive: percent of DMSO control GFP [1] 103% | GFP response vs DMSO [2] 103% | percent response of DMSO control [3] 109% | GFP response vs DMSO [4] 90.1% | GFP response, % of DMSO [5] 108% | vesicle binding response [6] 203% | inhibition [7] 2.66% | superoxide response (% of plate) [8] 105% | aptamer binding inhibition [9] 1% | response [10] -6.59% | inhibition [11] 1.75% | response [12] -0.8% | binding (% of control) [13] 98.4% | efflux inhibition (fraction of control) [14] 0.08 | inhibition [15] 6% | differentiation response [16] -9.53%
62.7%: double positive events [6]

COc1ccc(/C=C\c2nc(=O)c3ccccc3o2)cc1
inactive: percent of DMSO control GFP [1] 111% | GFP response vs DMSO [2] 100% | percent response of DMSO control [3] 101% | GFP response vs DMSO [4] 81.5% | GFP response, % of DMSO [5] 96.7% | vesicle binding response [6] 360% | inhibition [7] 6.81% | superoxide response (% of plate) [8] 108% | aptamer binding inhibition [9] 5% | response [10] 2.1% | inhibition [11] 0.71% | response [12] 8.52% | binding (% of control) [13] 98% | efflux inhibition (fraction of control) [14] -0.01 | inhibition [15] 3% | differentiation response [16] 6.11%
64.1%: double positive events [6]
